# PubChem BioAssay (NCI)
# About 79,000 compounds went through this panel and 15% of them were active in at least one assay; those are over-represented in the sample as a whole. Calls of active or inactive are those of the source. No stated cut-off is given here; in the data, active means growth inhibition above about 70%; inactive means the rest.
# Assay: NCI Yeast Anticancer Drug Screen. Data for the bub3 strain (AID 167)
# Conditions: S. cerevisiae bub3 mutant strain, at 50.0 µM, hits give high values
# Procedure, shortened: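 In this screen, a yeast mutant lacking normal mitotic checkpoint function is challenged with compound. Relative growth versus vehicle gives the inhibition value.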
row,Structure (SMILES),growth inhibition
1,CCCCCCCCCCC(=O)O,-15.4% (inactive)
2,O=S=NN(CC(Cl)c1ccccc1)CC(Cl)c1ccccc1 (centres undefined),22.9% (inactive)
3,CCOP(=O)(OCC)C(O)C(C)C (centres undefined),7.5% (inactive)
4,CCOP(=O)(O)C1CCCC(C)[N-]1.CCOP(=O)(O)C1CCCC(C)[N-]1.CCOP(=O)(O)C1CCCC(C)[N-]1.[Ti+3] (centres undefined),-6.3% (inactive)
5,[C-]#[O+].[C-]#[O+].[C-]#[O+].[C-]#[O+].[C-]#[O+].[CH3][Sn]([Cl])[c]1ccccc1.[Mn],96% (active)
6,O=C1NC2C(=CC(O)C(O)C2O)c2cc3c(cc21)OCO3 (centres undefined),39.1% (inactive)
7,Cc1ccc2c(c1)N(CCCl)c1c(ccc3ccccc13)S2,22.2% (inactive)
8,O=C(COc1ccc(Cl)cc1)Nc1ccc(Cl)cc1C(=O)c1ccccc1,1.1% (inactive)
9,NC(N)=Nc1nn[nH]n1,0.35% (inactive)
10,NNC(=O)Nc1ccc([N+](=O)[O-])cc1[N+](=O)[O-],38.4% (inactive)
11,Brc1ccc(Oc2ccc(Br)cc2Br)c(Br)c1,21.6% (inactive)
12,NS(=O)(=O)CC1CC[CH-]CC1.[Cl-].[Cl-].[Cl-].[Cl-].[Cl-].[Sb+5].c1ccncc1,-20.4% (inactive)
13,Nc1nc(N)c(N)c(N)n1,-3.05% (inactive)
14,[Cl][Hg][c]1cccs1,99.7% (active)
15,CCOP(=O)(NC(C)(C)C)OCC,-26.1% (inactive)
16,[CH3][Sb]([CH3])([CH3])([I])[I],-0.2% (inactive)
17,CCOC(OCC)c1ccc(C(F)(F)F)cc1.[C-]#[O+].[C-]#[O+].[C-]#[O+].[Cr],20.4% (inactive)
18,OCCSCSCCO,-2.8% (inactive)
19,Cc1cccc(C)c1NC(N)=S,6% (inactive)
20,COC1CCC2NCCNC2C1 (centres undefined),-8.7% (inactive)

row,Structure (SMILES),growth inhibition
1,C[C@H](CCC1SC1(C)C)C1CCC2(C)C3=C(CC[C@]12C)[C@@]1(C)CC[C@H](O)C(C)(C)C1CC3 (some centres undefined),-5.2% (inactive)
2,N#CC[CH2][Sn]([I])([c]1ccccc1)[c]1ccccc1,98.8% (active)
3,CCCCCCCCCCCCN(C)C,29.1% (inactive)
4,CCN1CCOC(O)(c2cc(Cl)cc(Cl)c2Cl)C1 (centres undefined),26.1% (inactive)
5,O=P(O)(O)CCc1ccccc1,-2.7% (inactive)
6,CCOP(N)(=O)SC (centres undefined),-7.45% (inactive)
7,CC1(C)OP(=O)(c2ccccc2)C=C1Br (centres undefined),-2.75% (inactive)
8,O=S(=O)(Nc1ccc(-c2ccccc2)cc1)c1ccc([As](=O)(O)O)cc1,18.9% (inactive)
9,N#CC(CCN1CCC(Nc2ccccc2)(c2nnnn2C2CCCCC2)CC1)(c1ccccc1)c1ccccc1,4.05% (inactive)
10,CN(C)C(=O)O/N=C(\c1ccccc1)C(F)(F)F,20.7% (inactive)
11,C1C[N-]CC[N-]1.C1C[N-]CC[N-]1.[Zn],99.4% (active)
12,CCC1CN(CC(=O)c2ccc(Br)cc2)CCO1 (centres undefined),48.6% (inactive)
13,CCOS(=O)(=O)c1ccc(C)cc1,8.45% (inactive)
14,O=NN1CCCCCCC1C(=O)O (centres undefined),9.15% (inactive)
15,CC1(C)c2ccccc2C(c2ccccc2)(c2ccccc2)[N+]1(C)C,22.2% (inactive)
16,O=C(c1ccccc1)N1CC1,-3.8% (inactive)
17,O=[N+]([O-])c1ccc(O)c(C=NCCN=Cc2cc([N+](=O)[O-])ccc2O)c1.[Zn+2],1.1% (inactive)
18,Cc1ccc(S(=O)(=O)N/N=C(\CCN2CCCC2)CC(c2ccccc2)c2c(O)c3ccccc3oc2=O)cc1 (centres undefined),9.95% (inactive)
19,O=C1C(Br)=CC2(C=C1Br)CCN=c1c(O)c3c(c(O)c12)=NC=N3,12.7% (inactive)
